The source of these data is ChEMBL document CHEMBL3988442, “University of Dundee, Small-Polar-MMV Screening Library” (2021).

SMILES strings stand for the structures. Among all 48,000 compounds or so, about 13,000 (27%) showed an effect of 50% or more. Some of the results follow.

The assay relates to Wolbachia pipientis. Put plainly: Anti-Wolbachia Cell-Based Screen. Set-up: scale not given: in the data most compounds retested in dose-response had high values. The settings on record: 5 µM. In kind it is functional.
For `O=C1CN(C(=O)CSC2CCCc3ccccc32)CCN1` (configuration not stated), the “Percent Effect” value was determined as -8.523%.

As for `CNc1cc2c(nn1)CCN(C(=O)c1cccc3c1OCO3)C2`, the “Percent Effect” value is reported as -1.864%.

For `CCOC1CC2(CCN(Cc3cnn(C)c3)CC2)c2ccc(C)cc21` (configuration not stated), the “Percent Effect” value came to -1.962%.

Regarding `CC(=O)N1CCCC(c2nc(N(C)C)ncc2-c2ccccc2)C1` (configuration not stated), the “Percent Effect” value was determined as 94.88%.

Turning to `Cn1cnnc1C1CCCN(C(=O)Cc2ccc3c(c2)OCCO3)C1` (configuration not stated), the “Percent Effect” value worked out at 17.9%.

As for `CN1C(=O)c2ccc(NC(=O)CSc3ccc4c(c3)CCC4)cc2C1=O`, the “Percent Effect” value was 8.962%.

In the case of `Cn1cc(CN2CCCC(c3nccnc3-c3cccc(F)c3)C2)cn1` (configuration not stated), the “Percent Effect” value came to 135.8%.

On to `Cc1nn(C)c(C)c1CC(=O)N1CCC(N(C)c2cccnn2)CC1`, for which the “Percent Effect” value was -21.95%.

Consider `CN(C)CC1(O)CCCN(C(=O)c2cnc(-c3ccccn3)nc2)C1` (configuration not stated), for which the “Percent Effect” value turned out to be 7.408%.

Turning to `CCc1nc(C2CCCN2C(=O)CCNS(C)(=O)=O)no1` (configuration not stated), the “Percent Effect” value amounted to 1.725%.

Consider `O=C(O)c1cccnc1CN(Cc1ccsc1)C1CC1`, for which the “Percent Effect” value is -4.109%.

Take `O=C(C1CCCCO1)N1CCc2ncnc(NCc3ccon3)c2CC1` (configuration not stated): the “Percent Effect” value was determined as -8.792%.

Regarding `Cc1c2ncn(CC(=O)NC(C)C)c(=O)c2nn1C`, the “Percent Effect” value is reported as -0.5924%.

Consider `CC(C)c1cc(NCC(C)N2CCCC2)n2nccc2n1` (configuration not stated), for which the “Percent Effect” value was -22.52%.

In the case of `CN(Cc1cnn(C)c1)S(=O)(=O)N1CCCCCC1`, the “Percent Effect” value was 16.54%.

As for `CN(C(=O)NCCCN1CCCC1)C1CCN(c2ccccc2)C1=O` (configuration not stated), the “Percent Effect” value is on record as -8.204%.

As for `O=C(NCCCN1CCOCC1)C1CCCN(Cc2ccco2)C1` (configuration not stated), the “Percent Effect” value is listed as 1.976%.

With `CC(O)(CCc1ccccc1)CNC(=O)c1cccs1` (configuration not stated), the “Percent Effect” value was -8.464%.

`CN(Cc1cccc(C#N)c1)S(=O)(=O)N1CCOCC1`: the “Percent Effect” value amounted to 12.93%.

Turning to `CC(C)Cc1nnc(SCC(=O)O)n1-c1ccc(F)cc1F`, the “Percent Effect” value is 1.309%.

As for `FC1(F)CCN(Cc2ccccn2)CC12CCN(c1cnccn1)C2.O=C(O)C(F)(F)F.O=C(O)C(F)(F)F.O=C(O)C(F)(F)F` (configuration not stated), the “Percent Effect” value stood at 108%.

Regarding `Cc1cccc(C(=O)NCc2ccc(S(N)(=O)=O)cc2)n1`, the “Percent Effect” value was found to be -0.8879%.

Take `O=C(c1ccc(OCC2CC2)nc1)N1CCCC(n2ccnc2)C1` (configuration not stated): the “Percent Effect” value was -1.875%.

For the compound `Cc1ccsc1CNc1ccc(C(=O)N2CCNC(=O)C2)cn1`, the “Percent Effect” value amounted to -3.195%.

As for `Cc1cccc(NC2CCN(C(=O)Nc3ccc(F)cc3C)CC2)n1`, the “Percent Effect” value is 119.5%.

For `O=C(CCC(=O)N1CCc2ccccc2C1)c1cccs1`, the “Percent Effect” value is reported as 11.35%.

Consider `CC(C)c1nc(C2CCCN2c2cnc3ccccc3n2)no1` (configuration not stated), for which the “Percent Effect” value is -9.022%.

Consider `CC(C)c1ncncc1C(=O)N1CCN(Cc2ccsc2)CC1`, for which the “Percent Effect” value is given as 100.4%.

As to `O=C(c1cccnc1-n1cncn1)N1CCN(CC(F)(F)F)CC1`, the “Percent Effect” value is recorded as -6.052%.

Take `CCc1nc(CN2CCN(C(=O)c3csc(C(C)C)n3)CC2)no1`: the “Percent Effect” value was determined as -9.148%.

Regarding `Cc1cc(NC(=O)C2CCCN(C(=O)NCC(C)C)C2)ccn1` (configuration not stated), the “Percent Effect” value stood at 89.55%.

With `Cc1cc(-c2cc(F)ccc2C(=O)O)nc(C2CCCN(C)C2)n1` (configuration not stated), the “Percent Effect” value was 126.1%.

Turning to `c1ccc(-c2noc3c2CN(CC2CC2)CC3)cc1`, the “Percent Effect” value was 5.665%.

With `O=C(NCC1CCCO1)c1csc(Cc2ccccc2)n1` (configuration not stated), the “Percent Effect” value turned out to be -0.1841%.

As for `NC(=O)C1CCN(C(=O)c2cccn2Cc2cccs2)CC1`, the “Percent Effect” value stood at 117.1%.

With `CN(CCN1CCCC1)c1nccc(N2CCN[C@H]3CS(=O)(=O)C[C@H]32)n1`, the “Percent Effect” value is given as -5.82%.

Take `CCc1nnc(Nc2cccc(C3CCN(CCO)CC3)n2)s1`: the “Percent Effect” value is given as -9.2%.

For `CS(=O)(=O)CCC(=O)N1C[C@@H]2CC[C@H](C1)N(Cc1ccccn1)C2=O`, the “Percent Effect” value is listed as 13.71%.

As for `CC(C)NC(=O)C1CCc2nnc(C(C)(C)C)n21` (configuration not stated), the “Percent Effect” value is given as 100.1%.

Regarding `Cn1c(CN2CCCC2)nnc1C1CCCN(C(=O)C2CCOCC2)C1` (configuration not stated), the “Percent Effect” value is -15.35%.

For the compound `CCNC(=O)c1cnc(Cc2ccc(F)cc2)s1`, the “Percent Effect” value amounted to -2.208%.

As for `O=C(Nc1ccccc1OC(F)(F)F)C1CCS(=O)(=O)C1` (configuration not stated), the “Percent Effect” value is listed as 4.045%.

`Cc1nn(C)c(C)c1CNC1CCOc2ccccc21` (configuration not stated): the “Percent Effect” value is -9.351%.

As for `COc1nn(C)cc1C(=O)NCC(=O)Nc1cccnc1`, the “Percent Effect” value was 5.398%.

Consider `O=c1c(CN2CCCCCC2)coc(O)c1CN1CCOCC1`, for which the “Percent Effect” value is on record as 99.75%.

For the compound `CC(=O)N1CCc2[nH]cnc2C12CCN(C(=O)CCn1cccn1)CC2`, the “Percent Effect” value is reported as -18.33%.

Regarding `CCCc1nc(CN2CCCC2Cn2cccn2)cs1` (configuration not stated), the “Percent Effect” value was -10.42%.

In the case of `O=C1CCCCCN1CCc1nc(-c2cccnn2)no1`, the “Percent Effect” value is given as 101.6%.

For `Cc1cnc(CN(C)C2CCCN(c3cccnn3)C2)cn1` (configuration not stated), the “Percent Effect” value was 107%.

For `Cc1ncncc1-c1ccnc(N)n1`, the “Percent Effect” value came to 103.4%.

On to `COc1ccc(C(CC(=O)O)NC(=O)c2cc(C)on2)cc1` (configuration not stated), for which the “Percent Effect” value was 2.487%.

Take `CC(C)=CCN1C[C@H]2CC[C@@H]1CN(C(=O)c1ccc3[nH]cnc3c1)C2`: the “Percent Effect” value is 1.607%.
